Bioassay records (PubChem)
This is a sample that favours compounds with a hit; in the whole collection about 3.1% have one here.
uPA surface inh – cell surface uPA generation inhibition; cell surface uPA generation assay, qHTS; Potency, µM (doses to about 38.3 µM), without a hit: at the highest dose activity change, negative = inhibition, actives largely listed as inhibitors; actives 0.31% (n = 330,000); AID 540303; active = well fitted inhibition curve with a large enough effect; inconclusive = small, poorly fitted or top-dose-only effect; inactive = no such curve, though single readings can be large or run the other way; tested in mouse RAW 264.7 cells; also: potency is read from the fitted curve at half-maximal effect; % is scaled to controls: 0 for no effect and ±100 for the full control effect; nearly all actives have a fitted effect of over 55% in size
RGS4 inh – inhibitors of human regulator of G protein signaling 4. P49798. Transcreener GDP fluorescence polarization, RGS4-accelerated GTP hydrolysis. Potency, µM (doses to about 114 µM), without a hit: top-dose activity change, negative = inhibition, most hits filed as inhibitors. actives 0.039% (n = 390,000); active = well fitted inhibition curve with a large enough effect; inconclusive = small, poorly fitted or top-dose-only effect; inactive = no such curve, though single readings can be large or run the other way; also: potency is read from the fitted curve at half-maximal effect; % is scaled to controls: 0 for no effect and ±100 for the full control effect; nearly all actives have a fitted effect of over 75% in size
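MLSMR compounds (23 nl, pin-transferred) preincubated 10 min at room temperature with a 500nM (2x) first reagent, then RGS4 at 900nM (2x) plus Transcreener GDP mix added; fluorescence polarization (620/688 nm) read before and after 90 min at 30 °C.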
DRD3 agonist – activates the human D3 dopamine receptor | P35462 | D3R DiscoveRx beta-arrestin cells, luminescence, 90 min | max activation, % | actives 0.58% (n = 410,000) | AID 652048; in the data active = max activation above about 30%; also: 0% is about no effect
Target sequence (P35462 whole entry, looked up): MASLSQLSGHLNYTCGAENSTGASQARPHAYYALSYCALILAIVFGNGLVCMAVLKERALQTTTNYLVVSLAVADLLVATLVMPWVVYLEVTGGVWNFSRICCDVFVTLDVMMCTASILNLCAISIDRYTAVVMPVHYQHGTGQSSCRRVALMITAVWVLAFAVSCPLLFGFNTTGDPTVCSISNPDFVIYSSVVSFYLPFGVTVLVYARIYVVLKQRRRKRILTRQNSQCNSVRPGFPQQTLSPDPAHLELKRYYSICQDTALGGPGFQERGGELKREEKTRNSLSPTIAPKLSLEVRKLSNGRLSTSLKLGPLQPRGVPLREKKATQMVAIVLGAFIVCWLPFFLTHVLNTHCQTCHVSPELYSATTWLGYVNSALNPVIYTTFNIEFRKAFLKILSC
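Agonist-mode cell screen: cells plated at 1500/well and incubated overnight at 37 °C, then exposed to library compounds for 90 min at 37 °C. Detection reagent was added for 30–60 min at room temperature, and luminescence was read.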
DRD3 antagonist – antagonists of human D3 dopamine receptor. AID 652054. max response, negative = inhibition, %. P35462. D3R cells, DiscoveRx beta-arrestin luminescence, antagonist mode; hits give low values. actives 2.5% (n = 360,000); in the data active = max response below about -50%; inconclusive = no clear call, values can overlap the other calls; also: % is scaled to controls: 0 for no effect and ±100 for the full control effect
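Cells expressing the human receptor were seeded at 1500 cells/well, incubated overnight at 37 degrees C in 5% CO2, then exposed to library compounds with dopamine controls for 90 minutes at 37 degrees C before luminescent detection.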
The depositor's hits bear a star; u = inconclusive; x = not tested or not shown; ! = not confirmed by another sample; [ ] = another dose, or the depositor's remark.

SMILES	uPA surface inh	RGS4 inh	DRD3 agonist	DRD3 antagonist
Cc1cc(OCCN2CC(C)OC(C)C2)ccc1[N+](=O)[O-] (configuration not stated)	-13%	-24%	-6	-24
CC(O)(c1ccc(F)c(F)c1)c1nc(-c2cnc3ccccc3c2)cs1 (configuration not stated)	x	x	-21	-7
O=C(OCC(O)CO)c1ccccc1Nc1ccnc2cc(Cl)ccc12 (configuration not stated)	9%	4%	46*!	49
O=C(N/N=C/c1ccc(Cl)c([N+](=O)[O-])c1)C1CC1	-19%	-2%[11.4 µM]	-2	-8
O=C(CCNC(=O)Cn1ccc2ccccc2c1=O)NCCCN1CCN(c2ccccc2F)CC1	-2%	6%	14	-68*
CC(C)Oc1ccc(C(=O)N(Cc2ccc(N(C)C)cc2)Cc2ccco2)cc1	x	-4%	1	x
CN1CCN(C(=O)C2=C[C@@H](c3csc4ccccc34)C[C@@H](OCc3ccc(CO)cc3)O2)CC1	2%	7%	-45	-72*
Fc1ccc(C(c2nnnn2Cc2cccs2)N2CCN(c3ccccc3)CC2)cc1 (configuration not stated)	-1%	23%	-4	12
CCOCCCNC(=O)Cn1ncc2c([nH]c3ccccc32)c1=O	x	5%	5	x
Cc1c(C(=O)NCc2cccc(C(F)(F)F)c2)sc(=O)n1Cc1cccc(F)c1	x	x	-9	-52*
CN(C(=O)CO)c1c(I)c(C(=O)NCC(O)CO)c(I)c(C(=O)NCC(O)CO)c1I (configuration not stated)	x	x	7	x
CN(CC(=O)NCCc1ccccc1)S(=O)(=O)c1cccs1	2%	-8%	-11	-17
Cc1ccc(-c2noc(CNC(=O)c3ccc(Br)o3)n2)cc1	x	9%	-16	x
CN(c1ccc(C(=O)N2CCOCC2)cc1[N+](=O)[O-])C1CCCCC1	-12%	20%	1	-60*
Cc1cc(F)ccc1-c1cc(C(=O)NCc2cccs2)[nH]n1	x	x	-22	-77*
N[C@@H](C(=O)N[C@@H]1C(=O)N2C(C(=O)O)=C(Cl)CC[C@H]12)c1ccccc1	x	x	2	x
Cc1ccc(-c2cc(NC(=O)COc3c(C)cc(C)cc3C)on2)cc1	x	-7%	-1	x
CC(C)(C)N/N=C/c1cc(Cl)cc([N+](=O)[O-])c1O	-1%	-5%	-16	-110*
O[Si](CCCN1CCCCC1)(c1ccc(F)cc1)C1CCCCC1 (configuration not stated)	23%	-3%[56.9 µM]	-87	-110*
COc1ccc2ccccc2c1/C=N/Nc1ccc(Cl)c(C(=O)O)c1	1%	-17%	0	-3
Nc1nc(NCc2ccccc2)nc(NCc2ccccc2)c1[N+](=O)[O-]	22%	8%	32*	7
CC(=O)NC1CC2CCCC(C1)N2Cc1ccc(C)cc1 (configuration not stated)	u	-15%	-7	-113*
CCCC(=O)NC(c1ccc(C)cc1)c1ccc2cccnc2c1O (configuration not stated)	-13%	10%[56.9 µM]	31*	-26
CSc1ncc(C(=O)Nc2ccccc2C(=O)c2ccccc2)c(C)n1	x	-17%	7	x
Cc1ccc(C(CNC(=O)C(=O)Nc2ccc3c(c2)OCCO3)N2CCN(C)CC2)cc1 (configuration not stated)	-14%	-23%	-13	0
SMILES	uPA surface inh	RGS4 inh	DRD3 agonist	DRD3 antagonist
NC(=S)n1[nH]c(-c2ccc([N+](=O)[O-])cc2)c(N=Nc2ccc(Cl)cc2)c1=O	-4%	u	-13	-24
O=C1CCCN1C(=O)COc1cc(F)ccc1[N+](=O)[O-]	-3%	5%	-11	-3
CCc1ccc(NC(=O)[C@H](NC(=O)[C@@H]2Cc3ccccc3CN2)c2ccccc2)cc1	-21%	-31%[56.9 µM]	-22	-101*
CN(C)c1ccc(Nc2ccc([N+](=O)[O-])cn2)cc1	-4%	-8%	-9	-60*
CCc1ccc(OCC(O)CN2CCN(c3ccccc3)CC2)cc1 (configuration not stated)	2%	-15%	41*!	-57*!
Cc1[nH]n(-c2ccc(Br)cc2)c(=O)c1/C=N/NC(=O)c1ccccc1	6.3µM*	14%	-5	-3
C1COCCNCCOCCOCCN1	-4%	3%	1	-92*
Cc1c(NS(=O)(=O)c2cccs2)cccc1-c1nc2cccnc2s1	5%	12%	5	-4
CCN(CC)c1ccc(-c2nc(-c3ccco3)no2)cc1[N+](=O)[O-]	x	16%	4	x
C=CCc1ccccc1OCC(O)CNC1CCCC1 (configuration not stated)	8%	-11%	-8	-2
COc1ccc2cc3cc(C(=O)NCCN4CCc5ccccc5C4)sc3nc2c1	2%	28%	-28	-93*
Cc1cccc(-c2nnc(SCc3cc(=O)c4cccc(Cl)c4[nH]3)n2C)c1	x	-6%	18	x
